Bioassay records as filed in PubChem.
A selection: hits, their analogues and other compounds. The true share with any hit is near 3.3%.
14-3-3 Bad PPI – disrupts binding of bovine 14-3-3 zeta to phospho-Bad peptide; AID 781; TR-FRET 14-3-3zeta/Dy647-pBad peptide displacement, 1 h; 0.71% of 220,000 active; inhibition, % at 21.7 µM;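 active means inhibition above about 70%, limit read from the data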;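 further: 0% = full 14-3-3 plus peptide FRET controls and 100% = background without 14-3-3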
Target sequence (P63103 whole entry, looked up): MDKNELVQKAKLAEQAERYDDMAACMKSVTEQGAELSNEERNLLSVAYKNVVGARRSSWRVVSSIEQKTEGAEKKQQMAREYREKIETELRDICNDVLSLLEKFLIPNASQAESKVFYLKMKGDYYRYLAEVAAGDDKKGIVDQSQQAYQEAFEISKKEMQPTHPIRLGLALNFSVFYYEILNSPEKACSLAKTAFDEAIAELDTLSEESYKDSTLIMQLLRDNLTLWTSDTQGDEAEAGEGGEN
eIF4E-4G inh – inhibitors of eIF4E and eIF4G interaction in translation initiation. P63073+Q04637. TR-FRET eIF4E-eIF4GI(517-606) binding, 2 h. inhibition, % at 21.7 µM. 0.37% of 220,000 active. AID 782;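 further: 0% = full FRET control wells and 100% = background wells lacking eIF4GI fragment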
Mcl1 Bid PPI – disrupts binding of human Mcl-1 to Bid peptide | TR-FRET Mcl-1/Bid-Dy647 peptide binding, 1536-well | inhibition, % at 21.7 µM | 0.97% of 220,000 active;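 active means compounds that cut the binding signal by more than half at the single screening dose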;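 further: His-tagged Mcl-1 with europium anti-His antibody binding Bid BH3 peptide; 0% = Mcl-1 plus peptide wells and 100% = peptide-only wells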
Mcl1-Noxa inh – disrupts binding of human Mcl-1 to Noxa peptide; 1.5% of 220,000 active; AID 1022; inhibition, % at 21.7 µM; TR-FRET Mcl-1/Noxa peptide binding, 2 h; Q07820;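 active means compounds that cut the protein-peptide binding signal by more than 50% relative to plate controls in a single-dose test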;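 further: His-tagged Mcl-1 with rhodamine Noxa BH3 peptide and terbium anti-His antibody; 0% = Mcl-1 plus Noxa peptide wells and 100% = peptide-only wells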
NCF1 inh – inhibitors of human p47phox binding; p47phox/p22phox peptide binding, fluorescence polarization, 2 h; inhibition, % at 24.7 µM; 0.53% of 220,000 active;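 further: 0% = p47phox with labelled peptide and 100% = labelled peptide alone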
Target sequence (P14598 whole entry, looked up): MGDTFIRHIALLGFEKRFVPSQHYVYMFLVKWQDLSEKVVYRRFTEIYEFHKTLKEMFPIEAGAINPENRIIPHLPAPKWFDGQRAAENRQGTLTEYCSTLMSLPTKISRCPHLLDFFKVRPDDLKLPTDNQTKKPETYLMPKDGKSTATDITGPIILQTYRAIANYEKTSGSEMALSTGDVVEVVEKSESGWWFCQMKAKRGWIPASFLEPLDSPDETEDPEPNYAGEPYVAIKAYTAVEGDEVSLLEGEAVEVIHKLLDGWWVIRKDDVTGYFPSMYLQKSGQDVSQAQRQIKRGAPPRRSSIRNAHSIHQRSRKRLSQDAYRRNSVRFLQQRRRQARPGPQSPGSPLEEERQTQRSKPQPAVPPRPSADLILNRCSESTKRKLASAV
Bim-Mcl-1 – human Bim-Mcl-1 interaction inhibition. Q07820. Bead-based flow cytometry, Bim peptide-Mcl-1 binding. inhibition, % at 10 µM. 0.1% of 190,000 active. AID 1009; in the data active means inhibition above about 40%;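 further: 0% = no compound tracer wells and 100% = peptide blocker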
An asterisk follows results filed as active; x = not tested or not shown; [ ] = dose if it differs, or a comment.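 How the source made its calls, unless noted: active means inhibition above about 30% (limit read from the data); inactive means the rest.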

SMILES | 14-3-3 Bad PPI | eIF4E-4G inh | Mcl1 Bid PPI | Mcl1-Noxa inh | NCF1 inh | Bim-Mcl-1
CCc1nnc2n1N=C(c1cccc([N+](=O)[O-])c1)CS2 | 6 | 6 | 13 | 16 | -5 | x
Cc1cccc(NC(=O)CSc2nnc(-c3ccco3)c(-c3ccco3)n2)c1 | 20 | 11 | -18 | 96* | -2 | -1
CCNc1nc(NCC)nc(OCCOC(=O)Nc2ccccc2)n1 | 7 | -1 | -7 | -8 | -3 | 2
COCCCN1C(=O)C(=O)/C(=C(/O)c2ccc(OC)cc2)C1c1cccc(OC)c1 (centres undefined) | 48 | 4 | -17 | 64* | -16 | 3
C/C=C(\C)CN1CCN(c2ccccc2F)CC1 | 13 | -6 | 53* | 25 | -3 | -5
COc1ccc(C(=O)NCC(=O)NCC(c2ccco2)N(C)C)cc1OC (centres undefined) | 1 | -1 | -21 | 23 | -13 | -7
CCOc1cc(/C=C2\C(=O)N(CCc3ccc(OC)c(OC)c3)C(C)=C2C(=O)OC)ccc1O | -16 | 0 | -15 | 39 | 53* | -2
CCOC(=O)C1C(c2cccs2)NC(=O)N(C)C1(O)C(F)(F)F (centres undefined) | -13 | -2 | 61* | 0 | -7 | -1
CC(C)N1CCN(Cc2ccc(-c3ccccc3Cl)o2)CC1CCO (centres undefined) | -5 | -3 | 2 | 1 | -4 | -3
COc1cc(SC)ccc1C(=O)NCc1ccccc1 | 2 | -2 | -37 | -8 | 77* | 0
CNC(=O)CCCCC(=O)N/N=C/c1ccc(Cl)cc1Cl | -2 | 0 | -19 | -6 | 4 | x
Cc1ccc(NC(=O)Cn2c(O)c(N=NC(=O)c3cc([N+](=O)[O-])ccc3O)c3ccccc32)cc1 | -2 | -5 | -29 | 50* | -19 | x
C#CCCCCCCC#CCN(C)C | 47 | 0 | 55* | 36 | 2 | -4
Cc1ccc(-c2cc(-c3ccc(C)o3)nc(N)c2C#N)cc1 | 9 | 12 | -27 | 42 | -14 | 37
Cc1cccc(S(=O)(=O)N2CCC(CO)(Cc3ccccc3)CC2)c1 | -13 | -2 | -26 | 0 | -8 | 1
O=C(N/N=C/c1cc(Br)c(Br)o1)c1ccc2c(c1)OCCO2 | 31 | 17 | -10 | 57* | -35 | x
CC1CCCC(NC(=O)COC(=O)c2ccccc2[N+](=O)[O-])C1C (centres undefined) | 1 | 5 | 12 | 6 | 43* | 5
CCOC(=O)Cn1c2ccc(OC)cc2c2nc3ccccc3nc21 | 35 | -33 | 59* | 26 | -2 | 3
CCc1c(C)[nH]c2ccc(OC)cc2c1=S | -6 | 2 | -2 | 74* | 2 | -5
CCCCCCOc1ccc(/C(C)=N/NC2=NCCN2)cc1[N+](=O)[O-] | -61 | -19 | -16 | 30 | 51* | 0
O=S(=O)(c1ccc(Cl)cc1)N1CCC(N2CCOCC2)CC1 | 80* | 14 | 29 | -1 | -2 | 1
O=C(NCCc1ccc(Cl)cc1)C1CCN(S(=O)(=O)c2ccc(Br)s2)CC1 | 3 | 2 | -17 | -17 | -16 | -2
Cc1c(Br)c(=O)oc2c(Br)c(O)c(O)cc12 | 8 | 2 | -112 | 64* | 1 | 8
O=C(COC(=O)CCc1nc2ccccc2s1)NC(=O)NCc1ccco1 | -20 | 2 | -15 | 15 | -9 | -2
CN1CCN(CCCNC(=O)c2ccc(/C=C3\Sc4ccccc4N(Cc4ccc(F)cc4)C3=O)cc2)CC1 | 74* | 35* | -29 | 13 | 87* | 0
SMILES | 14-3-3 Bad PPI | eIF4E-4G inh | Mcl1 Bid PPI | Mcl1-Noxa inh | NCF1 inh | Bim-Mcl-1
O=C(Nc1ccc2oc(-c3cccnc3)nc2c1)c1ccco1 | -1 | -4 | -17 | 38 | -9 | 0
O=C(Cc1cccs1)Nc1nnc(CCc2ccccc2)s1 | 5 | 5 | 0 | 10 | -12 | 2
O=C(O)CCN1C(=O)S/C(=C\c2cccnc2)C1=O | 0 | 7 | 91* | 13 | 1 | x
O=P(O)(O)c1ccccc1OCCOCCOc1ccccc1P(=O)(O)O | 6 | 2 | 24 | 17 | -2 | 0
OC(COCC1COc2ccccc2O1)CN1CCN(c2ccccn2)CC1 (centres undefined) | 80* | -1 | 9 | 23 | 8 | -1
O=C(CSc1ccc2ccccc2n1)c1ccccc1 | 2 | -3 | -12 | -10 | 1 | x
CCn1ccnc1CN(C)Cc1nc(-c2ccc(C(=O)OC)cc2)no1 | 2 | 0 | -12 | -12 | 4 | x
Cc1cc(=O)c2ccc(Cl)cc2[nH]1 | 5 | -2 | -10 | -1 | -8 | -3
O=C(CN1C(=O)C2CCCCN2C(=O)c2ccccc21)Nc1ccc(F)cc1 (centres undefined) | -3 | -2 | 1 | 15 | 6 | 0
CC(=O)c1c(C)[nH]c(C(=O)OCc2nnc(-c3ccccc3)o2)c1C | 1 | -6 | 51* | -15 | 2 | -2
CCCSc1nc(N)c2c3c(sc2n1)CN(C)CC3 | -2 | 0 | -36 | 32 | -10 | 0
O=C1N/C(=C/c2ccc(Br)cc2)C(O)=C1C=NCc1ccccc1 | 15 | -4 | 54* | 23 | 10 | -3
Cc1ccccc1-n1c(SC/C(O)=C(\C#N)c2nc3ccccc3[nH]2)nnc1-c1ccncc1 | -3 | -2 | -46 | 19 | -104 | -1
CCCCCNC(=O)c1ccc2c(=O)[nH]c3c(C(=O)NCC4CCCO4)sc(=S)n3c2c1 (centres undefined) | 1 | 1 | -39 | 52* | -41 | 4
COC(=O)c1sc(-c2ccc(C(C)(C)C)cc2)cc1NC(=O)CCC(=O)O | 10 | 7 | 19 | 27 | 33* | x
COCCn1c(C)cc(C(=O)CSc2nc3ccccc3c(=O)[nH]2)c1C | -17 | 0 | -46 | 61* | -13 | -2
CCOC(=O)c1c(NC(=O)CSc2ccccc2C(=O)O)sc(C)c1C | 1 | -3 | -49 | 8 | 3 | 0
